Screening results as filed in PubChem.
GLP-1R agonist – activates the human GLP-1 receptor | Potency, µM (series often up to 45.6 µM), for the others: top-dose activation, usual class: activators | HEK293 GLP-1R CRE-luciferase, luminescence, 4-6 h; cells express a hypersensitive GLP-1R form | hit rate 0.007% among 380,000; note: potency is the fitted concentration of half-maximal effect; % of control where 0% means no effect
TRHR enhancer – TRH receptor (human) allosteric enhancement; hit rate 0.66% among 360,000; P34981; TRHR cells, fluo-8 calcium fluorescence, EC20 TRH enhancement; enhancement, % at 2 µM; in the data active = enhancement above about 30%; note: 0% is about no effect
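Enhancer read-out: after compound pinning and an initial kinetic agonist-mode read, an EC20 of TRH (10 nM final) was injected and fluo-8 calcium signal (Ex 480/Em 530) followed at 1 s/cycle for 100 cycles in TRHR-expressing cells.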
TRHR ag – activates the human TRH receptor; activation, % at 2 µM; TRHR cells, calcium flux fluo-8, FDSS agonist mode; P34981; hit rate 0.18% among 360,000; AID 493084; in the data active = activation above about 30%; note: 0% is about no effect
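TRHR-expressing cells loaded with fluo-8 calcium dye; 23 nL library compound pin-transferred, kinetic FDSS fluorescence (Ex 480/Em 530) recorded about 180 s for agonist-induced calcium release, before a 10 nM TRH EC20 addition for potentiator mode.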
GLP-1R inv ag – inverse agonists of human GLP-1 receptor | HEK293 GLP-1R CRE-luciferase, luminescence, 24 h; GLP-1R form is constitutively active | Potency, µM (series often up to 38.3 µM), inactives show at the top dose activity change, negative = inhibition, usual class: inhibitors | hit rate 1.6% among 410,000 | AID 624417; note: potency is the fitted concentration of half-maximal effect; % is set by controls: 0 for no effect and ±100 for the full control effect; nearly all actives have a fitted effect of over 55% in size
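HEK293 cells stably co-expressing constitutively active GLP-1R and a cAMP-responsive luciferase reporter were seeded in DMEM with 10% Nu serum, given compounds after 12 h, and incubated 24 h at 37 deg C. Luminescence was then read.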
GLP1R cytotox – cytotoxic in the GLP-1 receptor inverse agonist counter-screen; AID 624418; HEK293 cAMP-luciferase reporter cells, luminescence, 24 h; Potency, µM (highest dose often 38.3 µM), without a hit: at the highest dose activity change, negative = inhibition, hits mostly inhibitors; hit rate 0.13% among 410,000;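 note: loss of luciferase light is scored as toxicity; potency is the fitted concentration of half-maximal effect; % is set by controls: 0 for no effect and ±100 for the full control effect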
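Quantitative HTS format, 1536 wells, 200 cells/uL seeded. Compounds: 23 nL, 24 h, 37 °C. Detection: luciferase reagent, luminescence at 12 min RT; decreased signal taken as cytotoxic.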
PTHR1 ag – PTHR1 (human) receptor agonism. Potency, µM (doses to about 115 µM), for inactives: at the highest dose activation, actives largely listed as activators. hit rate 0.075% among 410,000. HEK293 GP2 PTHR1 cells, GloSensor cAMP luminescence, 1 h; note: potency is the fitted concentration of half-maximal effect; nearly all actives have a fitted effect of over 55% in size
Target sequence (Q03431 whole entry, looked up): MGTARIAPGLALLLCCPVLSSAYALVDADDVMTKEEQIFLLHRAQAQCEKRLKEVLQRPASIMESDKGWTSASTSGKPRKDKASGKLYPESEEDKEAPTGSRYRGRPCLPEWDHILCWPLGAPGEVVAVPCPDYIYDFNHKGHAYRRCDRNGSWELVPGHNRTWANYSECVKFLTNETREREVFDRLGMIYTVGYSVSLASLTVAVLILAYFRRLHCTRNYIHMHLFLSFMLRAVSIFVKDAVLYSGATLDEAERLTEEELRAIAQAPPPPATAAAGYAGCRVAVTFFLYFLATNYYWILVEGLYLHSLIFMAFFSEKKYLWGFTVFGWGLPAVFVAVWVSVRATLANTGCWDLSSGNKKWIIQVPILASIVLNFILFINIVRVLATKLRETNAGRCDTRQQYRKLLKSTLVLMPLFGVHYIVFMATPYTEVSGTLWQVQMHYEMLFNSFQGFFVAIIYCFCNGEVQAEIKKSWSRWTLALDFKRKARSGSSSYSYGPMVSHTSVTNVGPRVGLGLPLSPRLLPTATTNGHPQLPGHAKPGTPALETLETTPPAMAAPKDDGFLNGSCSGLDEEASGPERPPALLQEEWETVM
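HEK-293-derived GP2 cells expressing PTHR1 and a GloSensor cAMP reporter, 3,000/well, plated overnight, given luciferin plus IBMX (each 0.5 mM as added) for 1 h at 37 °C, then compound for 1 h at 37 °C. Luminescence was read after 15 min at room temperature.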
Numbers without * were called inactive; i = inactive; ? = inconclusive; · = no result given; [ ] = remark or other dose. The list is not random: actives were taken first. Their share in the collection is about 2.4%. Unless noted, calls come from the whole dose curve; as a rule, active = well fitted curve in the direction sought with a large enough effect; inconclusive = small, poorly fitted or top-dose-only effect, or another doubt; inactive = no such curve, though single readings can be large; an effect the other way counts as inactive or inconclusive.

SMILES	GLP-1R agonist	TRHR enhancer	TRHR ag	GLP-1R inv ag	GLP1R cytotox	PTHR1 ag
O=C(NC1CC1)c1ccc2c(c1)N(Cc1ccccc1)CCS2	-0.9%	-0.9	1.5	8.91µM*	-1.9%	-11.3%
NCCN1CCN(S(=O)(=O)c2ccc([N+](=O)[O-])cc2)C=C1c1ccc(Cl)cc1	-2.2%	2.3	0.4	-5.1%	-0.4%	i
CN(C)C(=O)c1ccc(NC(=O)c2ccccc2SCC(=O)N2CCCC2)cc1	0.1%	4.3	0.1	14.1%	-17.8%	-5.7%
CC(C)(C)c1ccc(C(=O)NC(=S)NNC(=O)COc2ccccc2)cc1	-5.5%	-7.5	0.2	-0.2%	-4.4%	-16.6%
COCCn1nnnc1C(c1cc2cc(C)ccc2[nH]c1=O)N1CCN(C2CCCCC2)CC1 (stereo not given)	0.2%	0.3	-0.6	21.4%	11.2µM*	-2.4%[57.5 µM]
CCc1ccc(C(=O)NNc2ccc(Cl)cc2)cc1	-3.1%	-6.5	-1.1	1µM*	?	-19.4%
Cc1ccc(CN2C(=O)C(Cc3ccccc3)Nc3ncnc(N4CCOCC4)c32)cc1 (stereo not given)	-3.8%	·	·	21.4%	0.1%	-41.4%
O=C1OC2(c3ccccc31)c1cc(I)c(O)c(I)c1Oc1c2cc(I)c(O)c1I	-6.2%	-10.0	241.6*	·	·	·
CC1CCCN(S(=O)(=O)c2ccc(NC(=O)CN3CCCCC3)cc2)C1 (stereo not given)	18.0%	6.6	0.9	22.4µM*	0.9%	17.0%
CSc1nc(-c2ccccc2)nc(N2CCN(C)CC2)c1C(C)=O	2.8%	-4.2	0.4	3.16µM*	-13.6%	i
NC(=O)c1oc2ccccc2c1NC(=O)C1CC(=O)N(c2ccccc2)C1 (stereo not given)	0.3%	2.8	-0.1	-14.6%	-3.1%	i
C/C=C/c1ccc(OCC(O)CNCCc2ccc(OC)cc2)c(OC)c1 (stereo not given)	-0.8%	4.8	0.1	?	?	26.3%
COC(=O)c1cc(Br)c(=O)n(CC(C)C)c1	0.9%	30.8*	-1.2	0.3%	-0.3%	i
CC(=O)/C(=N/Nc1ccc([N+](=O)[O-])cc1)N1CCCc2ccccc21	10.0%	-5.0	3.3	-0.4%	0.0%	-19.5%
COc1ccc(CC(=O)N2CCN(S(=O)(=O)c3cc(Cl)ccc3Cl)CC2)cc1	4.1%	-3.3	-0.6	?	4.2%	-0.7%
O=[N+]([O-])c1ccc(Sc2cccc3cccnc23)c([N+](=O)[O-])c1	-0.4%	-11.0	-0.9	?	3.16µM*	i
COc1cc(OC)c(C2CC(=O)Nc3ccc4ccccc4c32)cc1OC (stereo not given)	0.5%	0.9	-1.4	?	-4.7%	-5.9%
COc1ccccc1-c1nnc(SCC(=O)Nc2ccccc2F)o1	·	-2.0	0.0	3.5%	3.2%	i
O=C(NC1CCCC1)C(c1ccc(F)cc1)N(C(=O)Cc1cccs1)c1ccc2c(c1)OCCO2 (stereo not given)	2.1%	30.4*	0.2	0.0%	8.7%	i
O=C(CC1CC2CCC1C2)OCC(=O)c1c[nH]c2ccccc12 (stereo not given)	3.5%	13.3	1.1	10µM*	-20.6%	-25.7%
CCNC(=S)N/N=C(\C)c1cc2ccccc2o1	21.4%	-3.1	-0.9	4.47µM*	?	i
CCCOC(=O)C(=O)NNc1ccccc1	3.0%	32.1*	0.2	?	?	i
CCN(CC)C(=O)CSc1nc2ccccc2c(=O)n1CC1CCCCC1	16.0%	-3.7	0.8	5.62µM*	-8.9%	-21.6%[57.5 µM]
COc1ccc(C(=O)Nc2oc(-c3ccccc3)c(-c3ccccc3)c2C#N)cc1	-0.5%	-0.1	-0.5	?	-1.9%	-11.8%[57.5 µM]
CCCn1c(SCC#N)nc2c(c1=O)C1(CCCC1)Cc1ccccc1-2	0.5%	13.0	0.3	?	-12.4%	i
SMILES	GLP-1R agonist	TRHR enhancer	TRHR ag	GLP-1R inv ag	GLP1R cytotox	PTHR1 ag
Cc1ccc(-c2cc(C(=O)Nc3nccs3)c3ccccc3n2)c(C)c1	-9.0%	13.7	0.9	?	-12.3%	i
COc1ccc(C(=O)Nc2ccc(C(=O)N3CCOCC3)cc2)cc1OC	3.0%	32.3*	0.0	37.0%	-20.5%	-16.8%
NS(=O)(=O)c1ccc(NC(=O)Nc2ccc(C(F)(F)F)cc2)cc1	4.9%	-2.8	0.4	5.01µM*	-11.5%	-14.6%
CCNC(=O)CON=C1c2ccccc2-c2ccccc21	?	-5.1	-0.5	?	-12.1%	-2.7%
COc1cc(CN2CC(=O)N(c3ccc(C)c(Cl)c3)C2=S)cc(OC)c1OC	12.4%	0.7	-0.9	8.91µM*	-18.6%	i
CCOC(=O)Cc1csc(NS(=O)(=O)c2cccc([N+](=O)[O-])c2)n1	-3.6%	35.5*	0.3	8.2%	3.5%	-7.0%
CCOc1ccc(S(=O)(=O)N2CCN(C(=O)c3oc4ccc(OC)cc4c3C)CC2)cc1	27.0%	0.2	0.5	?	-4.5%	i
CCCCn1c(N)c(N(CCOC)C(=O)COC(=O)COc2cc(C)ccc2Cl)c(=O)[nH]c1=O	-2.4%	10.1	1.0	11.4%	12.0%	i
COC(=O)c1ccc(C(=O)OC)c(NC(=O)CSCc2ccc(Br)cc2)c1	-1.4%	7.2	1.2	7.94µM*	-17.9%	-24.5%
OC(CNCCc1ccc(Cl)cc1)COc1cc(Cl)ccc1Cl (stereo not given)	2.9%	3.9	1.6	10µM*	?	-24.3%
Cc1cc(C)cc(Nc2cc(C(=O)NC3CCC(C)CC3)c3ccccc3n2)c1 (stereo not given)	-0.2%	33.1*	0.4	?	-0.1%	22.9%
O=C(Nc1cccc(F)c1)C1CCN(S(=O)(=O)c2cccc3nsnc23)CC1	·	-8.1	-1.2	2.1%	0.2%	-52.7%
CCOC(=O)c1[nH]c(COC(=O)CCCOc2ccccc2)c(C(=O)OCC)c1C	1.7%	-2.6	0.4	1.9%	-9.0%	i
O=C(CNC(=O)Cc1ccccc1)NCC(=O)OCc1ccc(C(=O)c2ccccc2)cc1	-5.8%	-4.6	-0.6	0.1%	5.3%	-1.7%
O=C(OCc1cn([C@@H]2CN(C(=O)C3CCCCC3)[C@@H](c3ccccc3)C[C@H]2O)nn1)c1ccccc1	-4.1%	·	·	-3.8%	-12.5%	-15.7%
